Most compounds without a hit are left out; they make up all but 19% or so of the library.
VP16 counter: Gal4-VP16 reporter inhibition counter-screen; Drosophila S2 Gal4-VP16 UAS-luciferase, luminescence, 20 h; Potency, µM (doses to about 53.6 µM), most hits filed as inhibitors; actives 3.5% (n = 310,000);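 also: Gal4-VP16 expression switched on by copper sulfate through the metallothionein promoter; nearly all actives have a fitted effect of over 50% in size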
TDP1 block: inhibitors of human tyrosyl-DNA phosphodiesterase TDP1. Q9NUW8. recombinant TDP1, AlphaScreen DNA substrate cleavage. Potency, µM (doses to about 130 µM), most hits filed as inhibitors. actives 0.28% (n = 350,000). AID 485290; also: nearly all actives have a fitted effect of over 40% in size
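Steps: enzyme plus compound, 15 min RT; add biotin/phosphotyrosine-FITC oligonucleotide (15 nM final), react 5 min; add donor/acceptor beads (10 ug/ml final), 10 min; read AlphaScreen. Tdp1 at 1 nM final.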
RORg inh: inhibitors of mouse ROR gamma transcriptional activity. P51450. Drosophila S2 Gal4-RORgamma UAS-luciferase reporter, 20 h. Potency, µM (doses to about 53.6 µM), most hits filed as inhibitors. actives 5.4% (n = 310,000); also: nearly all actives have a fitted effect of over 60% in size
Target sequence (P51450 whole entry, looked up, the tested form may be a part): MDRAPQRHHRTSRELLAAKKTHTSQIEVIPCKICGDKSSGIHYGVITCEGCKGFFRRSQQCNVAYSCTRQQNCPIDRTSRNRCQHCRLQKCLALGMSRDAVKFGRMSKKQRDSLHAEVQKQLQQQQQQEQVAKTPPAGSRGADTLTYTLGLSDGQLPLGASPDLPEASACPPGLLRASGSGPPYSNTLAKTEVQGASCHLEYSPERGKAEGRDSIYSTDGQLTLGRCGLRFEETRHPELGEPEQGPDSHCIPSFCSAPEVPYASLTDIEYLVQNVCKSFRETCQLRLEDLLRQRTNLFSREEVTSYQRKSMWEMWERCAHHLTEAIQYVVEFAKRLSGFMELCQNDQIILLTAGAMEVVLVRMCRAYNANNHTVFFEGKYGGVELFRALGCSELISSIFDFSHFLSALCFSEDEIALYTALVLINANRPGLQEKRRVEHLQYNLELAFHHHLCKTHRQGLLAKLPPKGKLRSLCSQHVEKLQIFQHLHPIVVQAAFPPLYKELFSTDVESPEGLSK
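ROR gamma transcriptional activity was tracked as Gal4-UAS luciferase output in stably transfected Drosophila Schneider cells, with compound added 1 hr before 700 uM copper sulfate induction and a 20 hr ambient-temperature incubation.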
TDP1 cell CPT: DT40-hTDP1 cell growth loss with CPT; chicken DT40 Tdp1-/-;hTDP1 cells + 20 nM CPT, ATP luminescence, 48 h; Potency, µM (top dose mostly 46.2 µM), usual class: inhibitors; actives 12% (n = 420,000); AID 686979; also: nearly all actives have a fitted effect of over 55% in size
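Cell growth measured by CellTiter-Glo luminescence after a minimum 48 h, 37 C compound exposure with 20 nM CPT in Tdp1-knockout DT40 cells stably expressing hTDP1, seeded 400/well; qHTS titration format.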
DT40 TDP1 no CPT: qHTS for Inhibitors of human tyrosyl-DNA phosphodiesterase 1 (TDP1): qHTS in cells in absence of CPT | Potency, µM (top dose mostly 46.2 µM), most hits filed as inhibitors | AID 686978, 2013 | actives 15% (n = 420,000) | DT40 Tdp1-/- hTDP1 cells, no CPT, ATP luminescence, 48 h; also: nearly all actives have a fitted effect of over 55% in size
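Luminescent ATP content (CellTiter-Glo) served as the growth readout. Knockout chicken DT40 cells expressing human TDP1 were exposed to compounds without camptothecin for a minimum 48 hr at 37 °C.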
Numbers stand for hits; i = inactive; ? = inconclusive; nt = no result given; [ ] = remark or other dose. Calls follow the shape of the dose curve; as a rule, active = well fitted curve in the direction sought with a large enough effect; inconclusive = small, poorly fitted or top-dose-only effect, or another doubt; inactive = no such curve, though single readings can be large; an effect the other way counts as inactive or inconclusive.

SMILES	VP16 counter	TDP1 block	RORg inh	TDP1 cell CPT	DT40 TDP1 no CPT
Cc1ccc2sc(-c3ccc(N)cc3)nc2c1	nt	i	nt	?	?
CCOC(=O)c1cc(-c2ccc(C)cc2)n(CC(=O)Nc2ccc(OC)c(Cl)c2)c1C	nt	i	nt	18µM	16µM
Cc1ccc(C)c(N2CCN(CCCNC(=O)c3ccc4nc(CCc5ccccc5)oc4c3)CC2)c1	nt	i	nt	3.7µM	4.1µM
COc1cc(-c2cnc3c(NC=O)cc(-c4ccccc4)cn23)cc(OC)c1OC	nt	nt	nt	0.0092µM	0.0461µM
COc1ccccc1NC(=O)C1=C(C)NC2=C(C(=O)CC(c3ccc(OC)c(OC)c3)C2)C1c1coc2ccccc2c1=O (stereo not given)	i	i	?	?	?
Cc1ccc(/C=C2/CNC/C(=C\c3ccc(C)cc3)C2=O)cc1	7.08µM	i	3.55µM	nt	nt
CCc1cccc(N(CC(=O)NC2CCCCC2)C(=O)c2csnn2)c1	i	i	i	i	?
CCCn1c(SCC(=O)NC)nc2sc3c(c2c1=O)CCC3	i	i	i	i	i
COc1ccccc1S(=O)(=O)c1ccccc1[N+](=O)[O-]	i	i	i	i	i
O=C(/C=C/c1ccco1)Nc1ccccc1C(=O)Nc1cccc(C(=O)O)c1	i	nt	i	i	i
Cc1ccc(N2C(=O)C3CCCN3C2=S)cc1C (stereo not given)	i	nt	i	?	i
Cc1ccc(-c2nnc3ccc(SCC(=O)c4ccccc4)nn23)cc1	nt	i	nt	?	14µM
O=C(Cc1ccc(Br)cc1)NCc1ccccc1	i	nt	i	2.9µM	2.1µM
CO[C@H]1COC(=O)[C@@H](CCSC)NC(=O)C/C=C\[C@@H](C)[C@H](OC)COC(=O)[C@@H](OCc2ccccc2)/C=C\[C@@H]1C	i[10 µM]	i[21 µM]	i[10 µM]	nt	nt
COc1cc(/C=N/NC(N)=S)ccc1OCC(=O)N1CCOCC1	i	i	i	i	i
CSCCC(NC(=O)c1ccc(Cl)cc1Cl)C(=O)N1CCCCCCC1 (stereo not given)	nt	i	nt	?	23µM
CCN(c1ccccc1)S(=O)(=O)c1ccc(OC)c(OC)c1	i	i	i	i	i
O=C(COC(=O)COc1ccccc1F)NCc1ccco1	nt	i	nt	i	i
O=[N+]([O-])c1cccc(COc2ccc(CN3CCCCC3)cc2)c1	nt	nt	nt	21µM	23µM
CC(O)Cn1ccccc1=N (stereo not given)	i	i	?	i	i
CC1CN(c2ccc(NC(=S)Nc3ccc(N4CC(C)OC(C)C4)cc3)cc2)CC(C)O1 (stereo not given)	8.9µM	i	2.5µM	?	?
CCOc1ccc(NC(=O)CN(C)C(=O)c2ccccc2OCc2c(C)noc2C)cc1OCC	nt	i	nt	?	0.65µM
COC(=O)c1ccc(C)c(NC(=S)NCc2ccc(Cl)cc2)c1	14µM	i	8.9µM	?	?
Cc1ccccc1OCc1nc(-c2ccc(NC(=O)c3ccc4c(c3)OCO4)cc2)no1	?	i	?	?	23.1µM
CCN(CC)S(=O)(=O)c1cc(-c2nnc(Nc3ccc(OC)c(C(N)=O)c3)c3ccccc23)ccc1C	nt	i[12.3 µM]	nt	18µM	?
SMILES	VP16 counter	TDP1 block	RORg inh	TDP1 cell CPT	DT40 TDP1 no CPT
CCC12CN3CC(CC)(CN(C1)C3c1c(O)ccc3ccccc13)C2=O (stereo not given)	?	i	?	i	i
CCc1ccc2nc(N(Cc3cccnc3)C(C)=O)sc2c1	nt	i	nt	?	?
N#CCC(=O)N/N=C/c1c(-c2ccccc2)n(-c2ccccc2)c2ccccc12	i	i	i	?	21µM
Cc1ccc(S(=O)(=O)N2CCC(c3nnc(SCCN4CCCC4)n3C)CC2)cc1	i	nt	i	i	i
CC(=O)N1CCN(S(=O)(=O)c2ccc(S(=O)(=O)N3CCCC(C)C3)cc2)CC1 (stereo not given)	i	nt	i	i	i
COc1cccc(N2CCN(c3ncnc4c3c(-c3ccccc3)cn4-c3ccc(F)cc3)CC2)c1	nt	i	nt	?	?
CCC1CN(C(=O)N2CCC(C(=O)NCCCc3ccccc3)CC2)c2cc(C)ccc2O1 (stereo not given)	nt	i	nt	?	13µM
O=c1c(Cl)c2oc3ccccc3nc-2c2ccccc12	i	i	i	?	?
O=C(O)Cn1cc(/C=c2/sc3nc4ccccc4n3c2=O)c2ccccc21	?	?	i	i	i
CCN(CC)C(=O)C1CCCN(c2ncnc3c2cnn3-c2cccc(C)c2)C1 (stereo not given)	i	i	i	?	16µM
CC(C)(C)c1cc(Cc2ccccc2)[nH]n1	i	i	17.8µM	i	i
CCOCCCNC(=O)/C(C#N)=C/c1cc(OC)c(O)c([N+](=O)[O-])c1	i	i	i	3.7µM	2.9µM
COCCSc1nnc(NC(=O)c2ccco2)s1	i	i	i	i	i
O=C(c1cc2ccc3cccnc3c2[nH]1)N1CCCCC1	nt	i	nt	?	i
N#C/C(=C/c1ccc(CNS(=O)(=O)c2ccccc2)o1)C(N)=O	i	i	?	i	i
CCCCC(=O)NC(c1cccc([N+](=O)[O-])c1)c1c(OC(C)=O)ccc2ccccc12 (stereo not given)	?	i	i	?	?
Clc1ccccc1-c1nccc(NCc2ccccc2)n1	i	nt	i	?	?
CN(Cc1cnn(C)c1)C(=O)c1sc2cccc(Cl)c2c1Cl	i	i	?	?	?
C#CCN(C[C@@H]1[C@@H](OC(=O)NCC2CCCCC2)[C@@H](OC(=O)NCC2CCCCC2)Cn2c(=O)ccc(=O)n21)S(=O)(=O)c1ccc(C)cc1	nt	nt	nt	2.9µM	3.3µM
COc1ccc(/C=C/C(=O)Nc2ccccc2C(=O)O)cc1OC	7.9µM	i	3.5µM	i	?
CN1CCCN(c2ncnc3scc(-c4ccc(F)cc4)c23)CC1	i	i	i	i	?
O=C1CSC(c2c(F)cccc2Cl)N1c1cccc(F)c1 (stereo not given)	i	i	i	?	i
Cc1ccc(Cn2c(-c3nonc3N)nc3ccccc32)cc1	i	i	i	i	i
O=C(c1ccco1)N(Cc1cccnc1)C(c1ccccc1)c1nc2ccccc2[nH]1 (stereo not given)	nt	nt	nt	?	i
Cc1cccc(NC(=O)COC(=O)CCCC2=NS(=O)(=O)c3ccccc3N2)c1	i	i	i	i	i
SMILES	VP16 counter	TDP1 block	RORg inh	TDP1 cell CPT	DT40 TDP1 no CPT
Cc1cccc(C)c1NC(=O)C1C(c2ccc3c(c2)OCO3)=Nc2ccccc2N1C(=O)c1ccccc1 (stereo not given)	nt	nt	nt	5.2µM	1.5µM
CCOC(=O)C1=C(O)c2ccccc2C(=O)/C1=C\c1ccc(C)cc1	?	i	?	5.8µM	5.8µM
CCc1ccc(NC(=O)CNCc2ccc(OC)c(OC)c2)cc1	i	nt	i	i	?
COc1cc2[nH]c(=O)n(CCC(=O)N3CCc4ccccc4C3)c(=O)c2cc1OC	i	i	i	i	i
O=C(O)CSc1nnc(-c2ccc(Cl)cc2Cl)n1-c1ccc(Cl)cc1	?	nt	?	i	i
COc1ccc(C(=O)N2CCN(c3ccc([N+](=O)[O-])c(NCCc4ccc(OC)c(OC)c4)c3)CC2)cc1	3.98µM	i	?	4.11µM	2.59µM
CSc1ncc(CN2CCCC(C(=O)c3ccc(C(C)(C)C)cc3)C2)cn1 (stereo not given)	i	i	?	16.4µM	23.1µM
COc1ccc(-c2nn(-c3ccccc3)cc2C(=O)N/N=C/c2ccc([N+](=O)[O-])o2)cc1	i[10 µM]	i	i	?	?

From PubChem BioAssay
